Reference: PubChem BioAssay AID1209 (Sanford-Burnham Center for Chemical Genomics, 2008)
Out of some 190,000 compounds screened, about 810 (0.43%) were called active. What follows is part of a selection rich in actives, with near analogues and random picks from the rest. Values without a mark were called inactive. No stated cut-off is given here; in the data, active means inhibition above about 50%; inactive means the rest.

Molecular target: Mannose-6-phosphate isomerase (Homo sapiens) (UniProt P34949)
Sequence (P34949 whole entry, looked up): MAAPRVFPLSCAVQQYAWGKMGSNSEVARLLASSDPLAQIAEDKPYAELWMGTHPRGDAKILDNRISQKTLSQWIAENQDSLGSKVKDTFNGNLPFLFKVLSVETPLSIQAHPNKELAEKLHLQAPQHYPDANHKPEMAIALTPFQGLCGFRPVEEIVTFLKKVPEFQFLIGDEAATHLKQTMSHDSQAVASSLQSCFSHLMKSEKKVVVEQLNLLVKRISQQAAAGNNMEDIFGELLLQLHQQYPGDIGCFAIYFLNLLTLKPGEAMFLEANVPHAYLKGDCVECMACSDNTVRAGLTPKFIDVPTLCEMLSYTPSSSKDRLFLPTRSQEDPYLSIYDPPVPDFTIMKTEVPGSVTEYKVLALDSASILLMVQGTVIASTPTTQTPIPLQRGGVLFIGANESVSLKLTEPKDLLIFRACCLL
Assay: inhibitors of human PMI, primary screen, biochemical, fluorescence intensity, coupled assay (AID 1209);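 further: plate controls were DMSO vehicle for no effect and wells lacking substrate for full effect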
Conditions: purified PMI enzyme, at 20 µM, active compounds read high

Row | Compound | inhibition
1 | O=C(CN1C(=O)c2ccccc2S1(=O)=O)Nc1ccc(S(=O)(=O)N2CCCCCC2)cc1 | 18.7%
2 | CCOC(=O)c1cccc(NC(=O)CSc2nnnn2C)c1 | -7.4%
3 | CCN1C(=O)C(F)(CC)C(=O)c2ccccc21 (configuration not stated) | 2.2%
4 | COC(=O)c1ccc(-c2nc(-c3ccc(Br)o3)no2)cc1 | 10.6%
5 | CCN(CC)S(=O)(=O)c1ccc(NC(=O)COC(=O)CNS(=O)(=O)/C=C/c2ccccc2)cc1 | 5.2%
6 | NS(=O)(=O)c1ccc(CNC(=S)NCc2ccc(Cl)cc2)cc1 | 6.3%
7 | COc1cc(CNc2ccc(CNc3ncn[nH]3)cc2)ccc1OCC(=O)NC(C)(C)C | 0.6%
8 | COC(=O)C1=C(C(=O)OC)SC(=C2C(=S)C(C)(C)N(C(=O)C3CC3)c3ccccc32)S1 | 71.6% (active)
9 | COc1cc(/C=N/NC(=O)c2ccncc2)ccc1OCCN1CCCCC1 | -4.3%
10 | COc1ccc(OC)c(-c2nnc(NC(=O)C(C)Sc3nncn3C)s2)c1 (configuration not stated) | 97.9% (active)
11 | Cc1c(Br)c([N+](=O)[O-])nn1CC(=O)Nc1ccccn1 | 7.8%
12 | COc1ccc(Cn2c(C(F)(F)F)ccc(C(N)=O)c2=O)cc1 | 4.9%
13 | Nc1[nH]n2c(=O)cc(-c3ccccc3)nc2c1N=Nc1ccc2c(c1)OCO2 | 28%
14 | COc1cc(/C=N/N=C(/C(=O)c2ccccc2)c2ccccc2)cc(OC)c1O | 22%
15 | Cc1cc([N+](=O)[O-])cnc1Sc1nccn1C | -29.4%
16 | Cc1sc(NC(=O)Nc2ccccc2)c(C(N)=O)c1C | 53.1% (active)
17 | COc1ccc(C2CC(C(F)(F)F)n3nc(C(=O)NCCCn4ccnc4)cc3N2)cc1OC (configuration not stated) | 41.3%
18 | CC(Nc1ccc2c(c1)OCCO2)C(=O)N1CCc2ccccc21 (configuration not stated) | 6.4%
19 | COc1ccccc1CNC(=O)c1cc2c(s1)CS(=O)(=O)C2 | 2.6%
20 | CC[n+]1c(C)sc2c3ccsc3ccc21 | 66.7% (active)
21 | Cc1cc(NC(=O)NC2(C(F)(F)F)Oc3ccc(Cl)cc3O2)no1 (configuration not stated) | 52% (active)
22 | Cc1ccc(NC(=S)N(CCCN2CCC(C)CC2)Cc2ccco2)cc1 | 81.3% (active)
23 | O=c1ccc2cc3c([nH]c4ccc(Br)cc43)oc-2c1O | 70.2% (active)
24 | COc1cccc(N(C(=O)Cn2nnc3ccccc32)C(C(=O)NCc2ccco2)c2cccnc2)c1 (configuration not stated) | 1.5%
25 | CCOc1ccccc1NC(=O)NCc1cccnc1 | 0.3%
26 | Cc1ccc(S(=O)(=O)/N=C2/C=C(C3C(=O)CC(C)(C)CC3=O)C(=O)c3ccccc32)cc1 | 9.6%

Row | Compound | inhibition
27 | O=C(O)c1cccc(N2C(=O)/C(=C/c3ccc(SCc4ccc(Cl)cc4)o3)SC2=S)c1 | 73.3% (active)
28 | COc1cc(/C=C(\NC(=O)c2ccccc2)C(=O)Nc2cccc(O)c2)c([N+](=O)[O-])cc1OC | 9.6%
29 | COc1ccc(-c2cc(C(=O)Nc3cc(S(=O)(=O)N4CCOCC4)ccc3N3CCOCC3)c3ccccc3n2)cc1 | -22.7%
30 | Cc1ccc2sc(C)[n+](CCCS(=O)(=O)[O-])c2c1 | -3%
31 | Oc1ccc(Br)cc1/C=N/N1CCN(Cc2ccccc2)CC1 | 6.6%
32 | O=C(O)c1cc2c(ccc3ccccc32)o1 | 4.1%
33 | CCN(CC)c1ccc(C=Nc2ccc(C)cc2C)c(O)c1 | -0.7%
34 | O=C(NC1CCCC1)c1sc(=S)n2c1[nH]c(=O)c1ccccc12 | -4.7%
35 | CCOC(=O)C1CCN(C(=O)CC(C)c2ccccc2)CC1 (configuration not stated) | -0.6%
36 | CSc1ccccc1NC(=O)CN(C)Cc1ccc(Br)cc1 | 16%
37 | On1nnc2ccc3ccccc3c21 | -9.6%
38 | COc1cnn(C(C)(C)C)c(=O)c1Cl | -0.3%
39 | Cc1cn(C2OC(COC(=O)c3ccccc3)C(OC(=O)c3ccccc3)C2OC(=O)c2ccccc2)c(=O)[nH]c1=O (configuration not stated) | 3.7%
40 | CCCCCCn1c(SCC(=O)OC)nc2c1c(=O)[nH]c(=O)n2C | 54% (active)
41 | O=C(NNC(=S)Nc1ccc(Cl)cc1)c1cccs1 | -1.6%
42 | Cc1ccsc1/C=C/C(=O)O | -2.7%
43 | N#CC1=C2SCN(Cc3ccco3)CN2C(=O)CC1c1ccccc1F (configuration not stated) | 43.7%
44 | COCCCNC(=S)N1CCN(c2ccc([N+](=O)[O-])cc2)CC1 | 5%
45 | Nc1ccc2c(c1)OC1(CCCCC1)O2 | 55.6% (active)
46 | Cc1cc(N/N=C/c2ccc(Cl)cc2Cl)nc(NCc2ccccc2)n1 | 20.3%
47 | CCc1cccc(CC)c1-n1c(SCC(=O)c2c(N)n(C)c(=O)n(C)c2=O)nnc1-c1cccnc1 | 17.2%
48 | O=c1cc(-c2ccc(O)cc2)oc2cc(O)c(C3OC(CO)C(O)C(O)C3O)c(O)c12 (configuration not stated) | 7.9%
49 | O=C(C1=C(c2ccccc2)C(=O)c2ccccc2C1=O)c1ccccc1 | 48.7%
50 | Oc1ccc2ccccc2c1/C=N/c1nc2c(s1)CCCC2 | 45.8%
51 | Cc1cc(Cl)ccc1N=C1N=C(N)c2ccccc21 | 9.1%
52 | Cc1cc(C(C)(C)C)c(O)c(C(C)(C)C)c1 | 0%

Row | Compound | inhibition
53 | O=C(CSc1ccc2ccccc2c1)NCCc1ccc(O)c(O)c1 | 52.6% (active)
54 | C[C@@H]1C=C(C(=O)O)O[C@H](OCc2ccc(CO)cc2)C1 | 6%
55 | Cc1ccc(C(=O)CC2(O)C(=O)N(C)c3ccccc32)s1 (configuration not stated) | 8.1%
56 | COCCCN=C(c1ccco1)n1c(=S)nc(-c2ccco2)n(CCCOC)c1=S | 52.4% (active)
57 | CCN(CC)c1ccc(/C=N/N2CCOCC2)c(O)c1 | 19.6%
58 | CN(C)CCC(=O)c1cccc(Br)c1 | 24%
59 | O=C(COC(=O)c1ccc(Cl)nc1)c1ccc2c(c1)OCCO2 | -10.6%
60 | COc1ccccc1N1CCN(CCCCOc2cccc3ccccc23)CC1 | -10.7%
61 | c1ccc2sc(NCC3CCCO3)nc2c1 (configuration not stated) | -11.7%
62 | CCn1c2ccccc2c2nc3ccccc3nc21 | 4.5%
63 | CCOC(=O)C1=C(C)N(C)C(=O)NC1c1c(C)nn(-c2ccccc2)c1C (configuration not stated) | -0.2%
64 | Cc1nc2ccc(Nc3nc4cc(S(=O)(=O)N5CCOCC5)ccc4o3)cc2s1 | 64.5% (active)
65 | CCOC(=O)c1sc(N)c(C(=O)OC)c1C | 7%
66 | Cc1ccc(N2C(=O)CC(SCC(=O)Nc3ccc(S(N)(=O)=O)cc3)C2=O)cc1 (configuration not stated) | 16.8%
67 | Oc1ccc(C2N=C(c3ccccc3)NC(c3ccccc3)=N2)cc1 | 3.9%
68 | Cc1cc(=O)c2ccccc2s1 | -2.5%
69 | CC(=O)N1C(=O)/C(=C2\SC(=S)N(c3c(C)n(C)n(-c4ccccc4)c3=O)C2=O)c2ccccc21 | 64.9% (active)
70 | O=C(Cn1cc(/C=N/NC(=O)c2ccccc2Br)c2ccccc21)Nc1ccc(F)cc1 | 5.7%
71 | O=c1[nH]c2ccccc2n2c(-c3ccncc3)nnc12 | 1.8%
72 | CCn1cc([N+](=O)[O-])c(C(=O)Nc2ccn(Cc3ccccc3F)n2)n1 | 8.3%
73 | COc1cc2c(C#N)c(N3CCCCC3)nc(N)c2c(N)n1 | 66.7% (active)
74 | CCN(CC)CCCn1c(C)cc2c(c1=O)C(c1cc(OC)c(OC)cc1OC)C(C#N)=C(N)O2 (configuration not stated) | -0.8%
75 | CS(=O)(=O)N1CCN(C2CCN(Cc3ccccc3)CC2)CC1 | -0.6%
76 | COC(=O)C1=C(N)Oc2cc(C)n(C)c(=O)c2C1c1ccc(Cl)cc1 (configuration not stated) | 1.3%
77 | Fc1ccc(NC(=S)Nc2cccc3cnccc23)cc1 | 10.9%
78 | CN1c2ccccc2N(C)C1(C)c1ccccc1 | 26.1%

Row | Compound | inhibition
79 | CC(C)(C)C1CCC(=NNC(=O)c2ccccc2-n2cccc2)CC1 (configuration not stated) | 21%
80 | CCN(CC)CCNC(=O)Cn1c(C)cc2ccccc2c1=O | -2.3%
81 | COc1ccc(N2CCC(CNC(=O)Nc3ccc(C)c(C)c3)C2)cc1 (configuration not stated) | 43.1%
82 | CCOC(=O)N1CCC(N2Cc3cccc(C(=O)Nc4cccc(F)c4)c3C2=O)CC1 | -24.4%
83 | O=C1OC(Nc2ccc3ncccc3c2)c2ccccc21 (configuration not stated) | 62.7% (active)
84 | Cc1cc(NC(=O)CSc2nnc(NC(=O)C3CC(=O)N(c4ccccc4)C3)s2)no1 (configuration not stated) | -9.8%
85 | COc1ccccc1-n1c(=S)[nH]c2c(sc(=S)n2-c2ccccc2)c1=O | -4.5%
86 | CN(C(=S)Nc1ccccc1)c1ccccc1 | 3.2%
87 | CC(C)CCn1c(=O)c(C(=O)N/N=C/c2cccc(F)c2)c(O)c2ccccc21 | -3.7%
88 | COc1ccccc1OCC(=O)NNC(=O)c1c(-c2ccccc2Cl)noc1C | -14.6%
89 | N#CC1=C2SCN(Cc3ccccc3)CN2C(=O)CC1c1ccccc1F (configuration not stated) | 25.6%
90 | CC(=O)c1cc(NC(=O)c2ccc([N+](=O)[O-])cc2)c(=O)oc1C | -41%
91 | CCC(C)(C)NC(=O)C(c1ccco1)N(C(=O)c1csnn1)c1cccc(F)c1 (configuration not stated) | -1.3%
92 | COc1ccc(N=c2oc3cc(O)ccc3cc2C(=O)Nc2ccccn2)cc1OC | 14.8%
93 | COC1OC(COC(=O)CNC(=O)OC(C)(C)C)C(O)C(O)C1O (configuration not stated) | -0.1%
94 | C[n+]1ccccc1C1CCCC/C1=N\NC(N)=S (configuration not stated) | 64.5% (active)
95 | Cc1c(Nc2cc(N3CCOCC3)c3nonc3c2[N+](=O)[O-])c(=O)n(-c2ccccc2)n1C | 19.4%
96 | Cc1nn(Cc2cccc(C(=O)N3N=C(C(F)F)CC3(O)C(F)F)c2)c(C)c1[N+](=O)[O-] (configuration not stated) | -1.8%
97 | CCOC(=O)c1c2ccc(OCC(=O)N/N=C/c3ccccc3C(F)(F)F)cc2n2ccccc12 | 59.8% (active)
98 | CCCCNC(=O)CCC(=O)NNc1nc2ccccc2c2nc(C)nn12 | 6.3%
99 | O=C(OCc1nnc(-c2ccccc2)o1)c1cc(F)c(F)cc1Cl | 2.5%
100 | O=C1NC(=S)S/C1=C\c1ccc(SCc2ccco2)o1 | 10.3%
101 | CN(Cc1nc2ccccc2c(=O)[nH]1)CC(O)COCc1ccco1 (configuration not stated) | 11.4%
102 | Cc1ccc(NS(=O)(=O)c2cc(NC(=O)c3ccc4c(c3)NC(=O)CS4)ccc2Cl)c(C)c1 | 59.3% (active)
